# How the values were obtained:
# Test in all cases: DAPPL (digital affinity profiling via proximity ligation, sequencing); 10 mM Tris-HCl pH 7.5, 50 mM NaCl, 1 mM DTT, 4% glycerol, room temperature, 30 min; GST-TFs on glutathione beads, 16-mer random dsDNA library, 0.1% formaldehyde crosslink after washing; high values mean tight binding
# FEV = biological target: T1, FEV (Homo sapiens, UniProt Q99581 1-238); conditions: protein: recombinant; tags: N-terminal GST; dsDNA, one strand shown
# T1 sequence: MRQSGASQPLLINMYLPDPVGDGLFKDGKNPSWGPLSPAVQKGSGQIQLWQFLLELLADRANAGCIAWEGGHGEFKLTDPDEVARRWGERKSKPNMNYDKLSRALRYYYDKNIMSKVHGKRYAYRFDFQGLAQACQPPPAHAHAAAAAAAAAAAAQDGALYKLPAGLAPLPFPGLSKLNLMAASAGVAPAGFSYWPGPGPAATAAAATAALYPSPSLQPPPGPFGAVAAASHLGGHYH
# Procedure, shortened: (§1)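 In yeast, human transcription factors were expressed with a GST fusion, then pulled down on glutathione beads and given DNA barcodes. Pooled with a tag-only sample, they were exposed to 200 nmole of a 16-mer random double-stranded DNA library (Tris/NaCl/DTT/glycerol buffer, room temperature, 30 min), washed, crosslinked with 0.1% formaldehyde, proximity-ligated using BsaI/T4 ligase for 1 h at 37 °C, PCR-amplified and read on an Illumina NextSeq500. Each hexamer's frequency of reads for a factor, divided by the matching frequency for the tag-only sample, gives the binding signal.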
# ETV5 = ETV5 (Homo sapiens, UniProt P41161 1-510); conditions: protein: recombinant; tags: N-terminal GST; dsDNA, one strand shown
# Chain of ETV5 (P41161 whole entry): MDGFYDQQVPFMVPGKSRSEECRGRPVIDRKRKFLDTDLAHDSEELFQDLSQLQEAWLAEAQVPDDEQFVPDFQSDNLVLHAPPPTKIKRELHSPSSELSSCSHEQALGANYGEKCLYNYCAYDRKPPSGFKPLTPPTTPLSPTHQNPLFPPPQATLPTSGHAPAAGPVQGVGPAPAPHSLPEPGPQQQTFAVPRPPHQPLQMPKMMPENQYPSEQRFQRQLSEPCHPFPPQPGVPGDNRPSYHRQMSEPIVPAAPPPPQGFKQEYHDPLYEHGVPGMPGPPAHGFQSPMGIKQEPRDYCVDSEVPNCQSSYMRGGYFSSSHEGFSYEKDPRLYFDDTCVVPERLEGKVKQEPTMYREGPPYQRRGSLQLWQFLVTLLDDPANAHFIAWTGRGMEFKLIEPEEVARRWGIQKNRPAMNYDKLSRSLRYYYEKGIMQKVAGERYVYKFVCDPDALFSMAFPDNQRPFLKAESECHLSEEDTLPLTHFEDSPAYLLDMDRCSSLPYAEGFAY
# Procedure, shortened: as §1
# HSF1 = HSF1 (Homo sapiens, UniProt Q00613 1-529); conditions: protein: recombinant; tags: N-terminal GST; chain copies: 3; dsDNA, one strand shown
# Chain of HSF1 (Q00613 whole entry): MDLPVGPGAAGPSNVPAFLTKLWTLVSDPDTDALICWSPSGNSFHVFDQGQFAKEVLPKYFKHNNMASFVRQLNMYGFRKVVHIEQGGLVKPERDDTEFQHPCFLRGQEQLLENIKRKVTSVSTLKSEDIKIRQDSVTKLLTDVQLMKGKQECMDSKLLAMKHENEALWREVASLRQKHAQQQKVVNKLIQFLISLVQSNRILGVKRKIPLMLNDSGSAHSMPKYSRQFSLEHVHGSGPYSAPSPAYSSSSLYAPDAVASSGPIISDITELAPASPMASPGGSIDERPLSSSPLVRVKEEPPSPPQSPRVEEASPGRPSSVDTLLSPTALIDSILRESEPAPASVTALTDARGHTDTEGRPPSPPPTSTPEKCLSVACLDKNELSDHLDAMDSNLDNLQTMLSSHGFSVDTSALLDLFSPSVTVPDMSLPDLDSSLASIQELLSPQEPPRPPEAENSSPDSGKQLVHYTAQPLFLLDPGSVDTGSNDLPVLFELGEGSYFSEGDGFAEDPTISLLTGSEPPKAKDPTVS
# Procedure, shortened: as §1
# SPIC = biological target: T2, SPIC (Homo sapiens, UniProt Q8N5J4 1-248); conditions: protein: recombinant; tags: N-terminal GST; dsDNA, one strand shown
# T2 sequence: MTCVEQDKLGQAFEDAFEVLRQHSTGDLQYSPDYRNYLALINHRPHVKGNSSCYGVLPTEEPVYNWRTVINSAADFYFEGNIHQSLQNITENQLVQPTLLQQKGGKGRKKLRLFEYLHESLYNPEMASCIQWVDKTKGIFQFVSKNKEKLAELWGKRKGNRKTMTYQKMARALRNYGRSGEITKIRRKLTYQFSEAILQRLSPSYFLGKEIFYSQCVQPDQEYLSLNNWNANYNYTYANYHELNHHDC
# Procedure, shortened: as §1
# ELF4 = ELF4 (Homo sapiens, UniProt Q99607 1-663); conditions: protein: recombinant; tags: N-terminal GST; dsDNA, one strand shown
# Chain of ELF4 (Q99607 whole entry): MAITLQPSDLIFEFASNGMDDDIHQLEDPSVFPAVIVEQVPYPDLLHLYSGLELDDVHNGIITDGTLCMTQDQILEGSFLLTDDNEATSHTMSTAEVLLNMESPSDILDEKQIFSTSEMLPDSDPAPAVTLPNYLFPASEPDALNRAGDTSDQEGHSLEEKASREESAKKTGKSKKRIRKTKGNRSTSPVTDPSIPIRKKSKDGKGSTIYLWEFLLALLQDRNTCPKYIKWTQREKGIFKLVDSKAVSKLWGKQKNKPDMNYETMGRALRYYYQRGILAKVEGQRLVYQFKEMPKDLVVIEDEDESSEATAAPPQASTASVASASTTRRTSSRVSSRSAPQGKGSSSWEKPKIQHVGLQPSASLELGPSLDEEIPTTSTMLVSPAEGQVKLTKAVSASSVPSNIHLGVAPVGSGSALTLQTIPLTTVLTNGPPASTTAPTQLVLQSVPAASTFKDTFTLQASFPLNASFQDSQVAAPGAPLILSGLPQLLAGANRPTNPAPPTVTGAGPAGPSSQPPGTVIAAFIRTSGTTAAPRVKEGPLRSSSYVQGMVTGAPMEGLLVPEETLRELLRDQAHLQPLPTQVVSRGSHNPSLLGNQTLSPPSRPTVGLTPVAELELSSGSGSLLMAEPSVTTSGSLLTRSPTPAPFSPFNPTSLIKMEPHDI
# Procedure, shortened: as §1
# ELK4 = biological target: T3, ELK4 (Homo sapiens, UniProt P28324-2 1-405); conditions: protein: recombinant; tags: N-terminal GST; dsDNA, one strand shown
# T3 sequence: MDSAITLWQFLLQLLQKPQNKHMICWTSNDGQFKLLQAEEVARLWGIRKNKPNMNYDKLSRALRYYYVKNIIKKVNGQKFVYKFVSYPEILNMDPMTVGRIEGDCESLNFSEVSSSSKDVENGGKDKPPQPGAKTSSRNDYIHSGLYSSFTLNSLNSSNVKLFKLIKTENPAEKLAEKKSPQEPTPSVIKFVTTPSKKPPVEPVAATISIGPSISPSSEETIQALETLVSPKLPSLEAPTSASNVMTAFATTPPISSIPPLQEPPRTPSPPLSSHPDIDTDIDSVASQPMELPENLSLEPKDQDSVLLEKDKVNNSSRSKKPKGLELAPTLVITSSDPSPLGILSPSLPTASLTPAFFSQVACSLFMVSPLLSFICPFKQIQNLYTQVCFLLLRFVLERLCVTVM
# Procedure, shortened: as §1
# ETV2 = biological target: T4, ETV2 (Homo sapiens, UniProt O00321 1-342); conditions: protein: recombinant; tags: N-terminal GST; dsDNA, one strand shown
# T4 sequence: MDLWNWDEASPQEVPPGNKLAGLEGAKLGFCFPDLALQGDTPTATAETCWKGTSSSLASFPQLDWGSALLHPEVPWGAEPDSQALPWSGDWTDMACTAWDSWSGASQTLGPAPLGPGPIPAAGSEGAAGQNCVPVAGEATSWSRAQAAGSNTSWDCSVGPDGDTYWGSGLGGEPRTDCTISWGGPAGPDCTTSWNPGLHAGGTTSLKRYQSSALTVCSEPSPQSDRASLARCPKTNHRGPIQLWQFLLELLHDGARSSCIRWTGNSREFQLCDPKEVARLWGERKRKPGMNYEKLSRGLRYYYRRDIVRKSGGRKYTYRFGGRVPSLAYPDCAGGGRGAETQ
# Procedure, shortened: as §1
# ELF3 = biological target: T5, ELF3 (Homo sapiens, UniProt P78545 1-371); conditions: protein: recombinant; tags: N-terminal GST; dsDNA, one strand shown
# T5 sequence: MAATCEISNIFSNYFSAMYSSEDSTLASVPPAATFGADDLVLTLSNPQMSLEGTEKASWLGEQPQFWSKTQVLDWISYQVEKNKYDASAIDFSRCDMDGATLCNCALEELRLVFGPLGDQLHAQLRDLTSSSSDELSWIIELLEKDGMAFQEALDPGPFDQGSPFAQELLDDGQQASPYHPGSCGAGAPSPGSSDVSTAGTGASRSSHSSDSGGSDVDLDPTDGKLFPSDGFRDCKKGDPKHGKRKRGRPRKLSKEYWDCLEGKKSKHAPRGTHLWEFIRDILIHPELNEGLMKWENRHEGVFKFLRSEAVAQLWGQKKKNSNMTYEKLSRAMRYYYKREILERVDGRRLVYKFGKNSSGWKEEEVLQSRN
# Procedure, shortened: as §1
# CRX = CRX (Homo sapiens, UniProt O43186 1-299); conditions: protein: recombinant; tags: N-terminal GST; dsDNA, one strand shown
# Chain of CRX (O43186 whole entry): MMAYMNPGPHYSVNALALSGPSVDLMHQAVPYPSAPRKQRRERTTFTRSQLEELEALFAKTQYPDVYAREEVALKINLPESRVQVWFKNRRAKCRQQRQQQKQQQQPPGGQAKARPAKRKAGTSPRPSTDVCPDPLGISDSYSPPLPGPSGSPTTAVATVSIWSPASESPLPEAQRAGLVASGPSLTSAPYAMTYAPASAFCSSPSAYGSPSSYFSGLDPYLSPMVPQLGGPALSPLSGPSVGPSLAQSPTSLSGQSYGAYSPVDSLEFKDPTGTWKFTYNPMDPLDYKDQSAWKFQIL
# Procedure, shortened: as §1
# ETV1 = ETV1 (Homo sapiens, UniProt P50549 1-477); conditions: protein: recombinant; tags: N-terminal GST; dsDNA, one strand shown
# Chain of ETV1 (P50549 whole entry): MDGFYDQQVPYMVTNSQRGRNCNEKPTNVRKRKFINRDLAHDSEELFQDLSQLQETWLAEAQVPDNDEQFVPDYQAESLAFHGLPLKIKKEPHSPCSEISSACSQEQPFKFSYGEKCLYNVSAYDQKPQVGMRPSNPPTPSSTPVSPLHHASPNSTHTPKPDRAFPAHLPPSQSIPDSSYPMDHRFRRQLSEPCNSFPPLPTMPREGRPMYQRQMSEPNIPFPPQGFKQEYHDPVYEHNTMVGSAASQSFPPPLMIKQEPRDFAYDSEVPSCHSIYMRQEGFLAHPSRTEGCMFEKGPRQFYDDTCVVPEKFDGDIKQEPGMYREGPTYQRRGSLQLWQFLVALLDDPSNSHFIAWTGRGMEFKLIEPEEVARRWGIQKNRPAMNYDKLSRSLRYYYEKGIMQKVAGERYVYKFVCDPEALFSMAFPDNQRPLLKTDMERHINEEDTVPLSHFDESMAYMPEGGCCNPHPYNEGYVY
# Procedure, shortened: as §1
# ERF = biological target: T6, ERF (Homo sapiens, UniProt P50548 1-548); conditions: protein: recombinant; tags: N-terminal GST; dsDNA, one strand shown
# T6 sequence: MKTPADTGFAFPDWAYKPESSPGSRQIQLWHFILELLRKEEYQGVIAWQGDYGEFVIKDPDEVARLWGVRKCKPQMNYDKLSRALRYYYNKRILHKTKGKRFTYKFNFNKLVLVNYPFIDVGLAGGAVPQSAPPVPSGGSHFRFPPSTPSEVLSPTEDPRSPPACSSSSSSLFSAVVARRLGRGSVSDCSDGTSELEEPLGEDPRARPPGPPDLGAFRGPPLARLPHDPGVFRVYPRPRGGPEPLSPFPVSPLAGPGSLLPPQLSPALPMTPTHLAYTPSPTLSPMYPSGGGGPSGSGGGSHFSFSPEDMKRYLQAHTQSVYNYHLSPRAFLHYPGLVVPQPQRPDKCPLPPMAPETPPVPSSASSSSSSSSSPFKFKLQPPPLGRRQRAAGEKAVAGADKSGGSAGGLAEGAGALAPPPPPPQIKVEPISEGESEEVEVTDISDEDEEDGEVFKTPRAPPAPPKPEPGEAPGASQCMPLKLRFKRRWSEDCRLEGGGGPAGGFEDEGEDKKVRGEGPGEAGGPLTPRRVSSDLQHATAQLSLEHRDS
# Procedure, shortened: as §1
# ETV3L = biological target: T7, ETV3L (Homo sapiens, UniProt Q6ZN32 1-361); conditions: protein: recombinant; tags: N-terminal GST; dsDNA, one strand shown
# T7 sequence: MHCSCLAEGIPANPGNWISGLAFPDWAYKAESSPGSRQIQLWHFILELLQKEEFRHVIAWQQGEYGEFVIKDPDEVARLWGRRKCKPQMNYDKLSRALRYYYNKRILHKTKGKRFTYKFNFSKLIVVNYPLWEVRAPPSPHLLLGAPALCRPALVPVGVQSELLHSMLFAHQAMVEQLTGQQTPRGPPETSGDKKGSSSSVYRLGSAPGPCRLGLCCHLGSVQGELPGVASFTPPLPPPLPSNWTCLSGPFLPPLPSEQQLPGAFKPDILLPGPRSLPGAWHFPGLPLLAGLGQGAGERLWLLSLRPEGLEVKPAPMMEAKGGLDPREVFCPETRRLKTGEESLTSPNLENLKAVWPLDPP
# Procedure, shortened: as §1
# ETS2 = biological target: T8, ETS2 (Homo sapiens, UniProt P15036 1-469); conditions: protein: recombinant; tags: N-terminal GST; dsDNA, one strand shown
# T8 sequence: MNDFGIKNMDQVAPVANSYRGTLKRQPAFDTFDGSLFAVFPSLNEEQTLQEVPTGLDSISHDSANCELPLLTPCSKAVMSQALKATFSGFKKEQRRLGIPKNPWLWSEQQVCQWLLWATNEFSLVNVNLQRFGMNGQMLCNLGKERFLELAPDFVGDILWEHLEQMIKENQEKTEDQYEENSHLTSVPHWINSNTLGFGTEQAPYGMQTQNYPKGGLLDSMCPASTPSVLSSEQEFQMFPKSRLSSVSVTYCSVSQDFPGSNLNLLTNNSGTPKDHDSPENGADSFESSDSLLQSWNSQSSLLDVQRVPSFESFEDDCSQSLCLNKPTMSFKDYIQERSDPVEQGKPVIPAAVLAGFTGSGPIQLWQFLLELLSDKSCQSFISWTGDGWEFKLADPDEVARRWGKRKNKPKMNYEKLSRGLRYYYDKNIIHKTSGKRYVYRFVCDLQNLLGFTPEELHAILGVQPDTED
# Procedure, shortened: as §1
# SPDEF = biological target: T9, SPDEF (Homo sapiens, UniProt O95238 1-335); conditions: protein: recombinant; tags: N-terminal GST; dsDNA, one strand shown
# T9 sequence: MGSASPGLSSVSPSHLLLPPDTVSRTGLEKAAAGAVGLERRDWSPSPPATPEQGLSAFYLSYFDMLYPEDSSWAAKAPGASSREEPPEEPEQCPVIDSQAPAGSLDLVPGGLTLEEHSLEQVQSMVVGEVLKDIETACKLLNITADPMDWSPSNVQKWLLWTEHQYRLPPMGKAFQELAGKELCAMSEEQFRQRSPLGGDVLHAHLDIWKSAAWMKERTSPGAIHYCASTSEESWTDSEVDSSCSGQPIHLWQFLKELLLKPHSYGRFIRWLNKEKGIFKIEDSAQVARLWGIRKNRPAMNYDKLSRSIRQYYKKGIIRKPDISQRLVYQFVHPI
# Procedure, shortened: as §1
# ETV7 = biological target: T10, ETV7 (Homo sapiens, UniProt Q9Y603 1-341); conditions: protein: recombinant; tags: N-terminal GST; dsDNA, one strand shown
# T10 sequence: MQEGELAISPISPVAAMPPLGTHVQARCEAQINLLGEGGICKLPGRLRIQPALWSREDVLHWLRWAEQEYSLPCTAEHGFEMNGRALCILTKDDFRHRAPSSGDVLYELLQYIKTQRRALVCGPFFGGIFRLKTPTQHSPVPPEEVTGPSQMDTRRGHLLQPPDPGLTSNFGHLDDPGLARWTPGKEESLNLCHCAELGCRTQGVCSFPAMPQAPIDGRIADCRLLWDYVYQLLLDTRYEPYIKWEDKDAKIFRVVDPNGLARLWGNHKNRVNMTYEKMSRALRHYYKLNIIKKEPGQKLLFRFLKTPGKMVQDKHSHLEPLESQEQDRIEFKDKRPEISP
# Procedure, shortened: as §1
# ELF5 = biological target: T11, ELF5 (Homo sapiens, UniProt Q9UKW6-2 1-255); conditions: protein: recombinant; tags: N-terminal GST; dsDNA, one strand shown
# T11 sequence: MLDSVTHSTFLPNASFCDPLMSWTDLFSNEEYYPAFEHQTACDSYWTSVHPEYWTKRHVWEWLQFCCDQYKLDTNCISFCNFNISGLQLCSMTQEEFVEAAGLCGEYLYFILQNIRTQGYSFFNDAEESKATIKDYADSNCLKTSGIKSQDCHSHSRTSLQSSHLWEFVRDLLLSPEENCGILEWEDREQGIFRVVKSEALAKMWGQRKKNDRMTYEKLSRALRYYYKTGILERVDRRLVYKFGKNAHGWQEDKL
# Procedure, shortened: as §1
# ETV3 = biological target: T12, ETV3 (Homo sapiens, UniProt P41162-2 1-143); conditions: protein: recombinant; tags: N-terminal GST; dsDNA, one strand shown
# T12 sequence: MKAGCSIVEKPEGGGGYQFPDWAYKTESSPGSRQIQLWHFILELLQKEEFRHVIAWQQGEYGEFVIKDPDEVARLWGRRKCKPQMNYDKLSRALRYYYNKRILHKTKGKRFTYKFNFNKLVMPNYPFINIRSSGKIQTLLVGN
# Procedure, shortened: as §1
# ETV6 = ETV6 (Homo sapiens, UniProt P41212 1-452); conditions: protein: recombinant; tags: N-terminal GST; dsDNA, one strand shown
# Chain of ETV6 (P41212 whole entry): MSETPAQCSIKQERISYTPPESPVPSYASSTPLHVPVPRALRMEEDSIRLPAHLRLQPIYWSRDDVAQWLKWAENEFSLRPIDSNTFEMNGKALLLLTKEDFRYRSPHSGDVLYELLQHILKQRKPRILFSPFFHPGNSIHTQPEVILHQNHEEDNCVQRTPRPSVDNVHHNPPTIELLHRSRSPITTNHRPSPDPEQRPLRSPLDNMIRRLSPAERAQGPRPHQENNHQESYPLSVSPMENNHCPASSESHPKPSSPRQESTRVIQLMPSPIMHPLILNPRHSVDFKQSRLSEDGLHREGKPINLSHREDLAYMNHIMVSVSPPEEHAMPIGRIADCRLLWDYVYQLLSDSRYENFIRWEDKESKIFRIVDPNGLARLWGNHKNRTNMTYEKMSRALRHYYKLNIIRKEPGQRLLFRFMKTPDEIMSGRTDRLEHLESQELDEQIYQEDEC
# Procedure, shortened: as §1
sequence,measurement,setting,value
AATCCG,binding signal,FEV,"2.44 fold enrichment (6-mer frequency, TF over GST control)"
same,binding signal,ETV5,"1.65 fold enrichment (6-mer frequency, TF over GST control)"
same,binding signal,HSF1,"2.09 fold enrichment (6-mer frequency, TF over GST control)"
same,binding signal,SPIC,"1.48 fold enrichment (6-mer frequency, TF over GST control)"
same,binding signal,ELF4,"1.46 fold enrichment (6-mer frequency, TF over GST control)"
same,binding signal,ELK4,"1.33 fold enrichment (6-mer frequency, TF over GST control)"
same,binding signal,ETV2,"1.47 fold enrichment (6-mer frequency, TF over GST control)"
same,binding signal,ELF3,"1.32 fold enrichment (6-mer frequency, TF over GST control)"
same,binding signal,CRX,"3.2 fold enrichment (6-mer frequency, TF over GST control)"
same,binding signal,ETV1,"1.43 fold enrichment (6-mer frequency, TF over GST control)"
same,binding signal,ERF,"1.5 fold enrichment (6-mer frequency, TF over GST control)"
same,binding signal,ETV3L,"1.6 fold enrichment (6-mer frequency, TF over GST control)"
same,binding signal,ETS2,"1.7 fold enrichment (6-mer frequency, TF over GST control)"
same,binding signal,SPDEF,"2.04 fold enrichment (6-mer frequency, TF over GST control)"
same,binding signal,ETV7,"1.51 fold enrichment (6-mer frequency, TF over GST control)"
same,binding signal,ELF5,"1.74 fold enrichment (6-mer frequency, TF over GST control)"
same,binding signal,ETV3,"1.66 fold enrichment (6-mer frequency, TF over GST control)"
same,binding signal,ETV6,"1.49 fold enrichment (6-mer frequency, TF over GST control)"

# — PMC7862700, “An all-to-all approach to the identification of sequence-specific readers for epigenetic DNA modifications on cytosine”
